PubChem BioAssay (NCI)
This is part of a sample that, as a whole, favours compounds with a hit. Of some 83,000 tested, about 20% had one in any assay.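 Single-concentration screen, 48 h exposure, 96-well plates. Endpoint: percent growth. Below 10 = active.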 A number with no mark means an inactive call. Active and inactive are the calls of the source.

tested on: UO-31 renal; experiment: NCI-60 one-dose screen, 48 h (100 = growth as untreated, 0 = no growth, -100 = all killed); conditions: 10 µM unless noted
Method: Growth inhibition of the UO-31 human tumor cell line is measured as a screen for anti-cancer activity. Cells are grown in 96 well plates and exposed to the test compound for 48 hours. Compounds are tested at a single concentration, which is 10^-5 M for most compounds. The reported endpoint is percent growth (GI% or GIPRCNT), where numbers from 0 - 100% represent growth inhibition, and numbers from -100% - 0 represent cell death. For example, a value of 40 represents 60% growth inhibition. A value of 0 means no net growth occurred over the course of the experiment. A value of -40 indicates 40% of cells at the beginning of the experiment died by the end of the experiment. A value of -100 means all cells are dead at the end of the experiment.
NCI-60 Human Tumor Cell Lines Screen was performed using the standard one-dose NCI protocol, which is described in more detail at https://dtp.cancer.gov/discovery_development/nci-60/default.htm.
Compounds with GIPRCNT values below 10 were considered active. Activity score was based on GIPRCNT using the following formula: […]
Score is 0 for GIPRCNT values of 100 or above, 50 for GIPRCNT values of 0, and 100 for GIPRCNT values of -100.

Question: With `COc1cc(N2CCC(N(C)C)CC2)ccc1Nc1ncc(Cl)c(Nc2ccccc2P(C)(C)=O)n1` as the compound, how does the growth read?
Answer: -81.2% (active)

Question: How did the growth turn out when `Cc1nc2ccc(-n3ncc(C(=O)c4cc5ccccc5[nH]4)c3N)cc2[nH]1` was run?
Answer: 48.9%

Question: Which growth does the source give for `Cc1ccsc1C(NC(=O)c1ccccc1)c1cc(Cl)c2cccnc2c1O` (stereo not given) here?
Answer: 2.22% (active)

Question: `O=C(c1ccc(/C=C/c2n[nH]c3ccccc23)cc1)N1CCNCC1` was tested. Which growth did it give?
Answer: -7.82% (active)

Question: `O=C(Cc1ccccc1)Nc1nnc(NC2CCN(c3nnc(NC(=O)Cc4ccccc4)s3)CC2)s1` was tested. Which growth did it give?
Answer: 74.4%

Question: Which growth does the source give for `CCCCCCC1(/C=N/NC(N)=O)NC(=O)NC1=O` (stereo not given) here?
Answer: 87.2%

Question: For `C=CC(=O)N(C)[C@H]1C[C@H]2OC(C)(C1OC)n1c3ccccc3c3c4c(c5c6ccccc6n2c5c31)C(=O)NC4` (stereo not given in full), which growth is on record?
Answer: -30.5% (active)

Question: `CCN1CCN(CCCN(C[C@H]2Cc3ccccc3CN2)[C@H]2CCCc3cccnc32)CC1` was tested. Which growth did it give?
Answer: 53.2%

Question: For `CNC(=O)c1cc(Oc2cccc3nc(Nc4ccc(Oc5ccccc5)cc4)ccc23)ccn1`, which growth is on record?
Answer: 57.9%

Question: For `CC(C)CC(=O)Nc1n[nH]c2c1CN(C(=O)C1CCN(C)CC1)C2(C)C`, which growth is on record?
Answer: 80.9%

Question: For `Cc1nc2cc(-c3nn(C(C)C)c4ncnc(N)c34)ccc2o1`, which growth is on record?
Answer: -35.7% (active)

Question: `COc1ccc(C2CC(=O)c3c(O)c(OC)c(OC)c(OC)c3O2)cc1O` (stereo not given) was tested. Which growth did it give?
Answer: 51.6%

Question: `CC#CC(=O)N1CCC[C@H]1c1nc(-c2ccc(C(=O)Nc3ccccn3)cc2)c2c(N)nccn12` was tested. Which growth did it give?
Answer: 79%

Question: Which growth does the source give for `Cn1cc(-c2ccc(F)c(C(F)(F)F)c2)nc1C1CCN(c2ncnc3[nH]ncc23)CC1` here?
Answer: 63.8%

Question: For `CC(C)C1CCC(C)C(C2(C#N)C(N)=NC(N)=C2C#N)C1=O` (stereo not given), which growth is on record?
Answer: 80.2%

Question: Which growth does the source give for `COc1ccc(CCCc2c3[n+](cc4c(OC)c(OC)ccc24)CCc2cc4c(cc2-3)OCO4)cc1` here?
Answer: 93.2%

Question: Which growth does the source give for `CCN(CC)c1cc2oc3cc(N)cc(=N)c-3nc2cc1C` here?
Answer: 67.9%

Question: For `N#Cc1c(-c2ccc(C(F)(F)F)cc2)cc(NCC2CCS(=O)(=O)CC2)n2c1nc1ccccc12`, which growth is on record?
Answer: 56.2%

Question: For `CCN1/C(=C/C=C/c2n(-c3ccccc3)c3ccc(-c4nc5ccccc5s4)cc3[n+]2CC)N(c2ccccc2)c2ccc(-c3nc4ccccc4s3)cc21`, which growth is on record?
Answer: -7.26% (active)

Question: With `O=C(c1ccccc1)C(c1ccccc1)N1CCOCC1` (stereo not given) as the compound, how does the growth read?
Answer: 86.9%

Question: With `CC(N)C(Cc1ccccc1)c1ccc(Cl)cc1` (stereo not given) as the compound, how does the growth read?
Answer: 65.4%

Question: `Cc1cc2c(-c3nc4ccccn4c3Nc3cccc4ccccc34)c(O)c(O)cc2c(O)c1-c1c(C)cc2c(-c3nc4ccccn4c3Nc3cccc4ccccc34)c(O)c(O)cc2c1O` was tested. Which growth did it give?
Answer: 44%

Question: For `Cc1cc2c(-c3nc4ccccn4c3NC34CC5CC(CC(C5)C3)C4)c(O)c(O)cc2c(O)c1-c1c(C)cc2c(-c3nc4ccccn4c3NC34CC5CC(CC(C5)C3)C4)c(O)c(O)cc2c1O`, which growth is on record?
Answer: -2.25% (active)

Question: Which growth does the source give for `CN1CCN(c2ccc(C(=O)Nc3n[nH]c4ccc(Cc5cc(F)cc(F)c5)cc34)c(NC3CCOCC3)c2)CC1` here?
Answer: -90.7% (active)

Question: How did the growth turn out when `Nc1ncnc2c1ccn2-c1cccc(NC(=O)c2ccc(N3CCOCC3)c(C(F)(F)F)c2)c1` was run?
Answer: 22%

Question: How did the growth turn out when `Cc1cc(NCC(=O)Nc2ccc(-c3nc4ccccc4s3)cc2)no1` was run?
Answer: 77%

Question: For `CCOC(=O)c1sc(NC(=O)COc2ccc(/C=C3\Cc4ccc(Cl)cc4C3=O)cc2)nc1C`, which growth is on record?
Answer: -77.3% (active)

Question: For `O=C(NOC[C@H](O)CO)c1ccc(F)c(F)c1Nc1ccc(I)cc1F`, which growth is on record?
Answer: 24.6%

Question: `CC(C)[C@@H](C)/C=C/[C@@H](C)[C@H]1CCC2=C3C=CC4=CC(=O)CC[C@]4(C)[C@H]3CC[C@@]21C` was tested. Which growth did it give?
Answer: 92%

Question: `COc1cc2nccc(Oc3ccc(NC(=O)C4(C(=O)Nc5ccc(F)cc5)CC4)cc3)c2cc1OC` was tested. Which growth did it give?
Answer: -19.2% (active)

Question: `Clc1ccc(C(Cn2ccnc2)OCc2ccsc2Cl)c(Cl)c1` (stereo not given) was tested. Which growth did it give?
Answer: 25.8%

Question: `CCCC(=O)OCC1OC(n2cnc3c(=S)nc(N)[nH]c32)C(OC(=O)CCC)C1OC(=O)CCC` (stereo not given) was tested. Which growth did it give?
Answer: 43.3%

Question: `C/C(=N\NC(=O)Cn1c(-c2ccc(S(C)(=O)=O)cc2)nc2ccccc21)c1ccc(Cl)cc1` was tested. Which growth did it give?
Answer: 66.1%

Question: With `CN1CCN(c2nc(C3=C(c4c[nH]c5ccccc45)C(=O)NC3=O)c3ccccc3n2)CC1` as the compound, how does the growth read?
Answer: 64%

Question: For `N#CC1(C#N)C(c2cccs2)NC(c2cccs2)C1(C#N)C#N` (stereo not given), which growth is on record?
Answer: 71.4%

Question: `Cc1ccc2oc(=O)cc(-c3cc(-c4cc5ccccc5oc4=O)nc(N)c3C#N)c2c1` was tested. Which growth did it give?
Answer: 48.5%

Question: `CC(C)[C@@H]1CC[C@@H]2[C@@H]1[C@H](OC(=O)/C=C/c1ccccc1)[C@]1(C(C)C)C[C@@H](OC(=O)CO)[C@@]2(C)O1` was tested. Which growth did it give?
Answer: 3.86% (active)

Question: `COC(=O)CCCNc1c(-c2c(O)c(O)cc3c(O)c(-c4c(C)cc5c(-c6nc7ccccn7c6NCCCC(=O)OC)c(O)c(O)cc5c4O)c(C)cc23)nc2ccccn12` was tested. Which growth did it give?
Answer: 57.8%

Question: For `CN(c1ncccc1CNc1nc(Nc2ccc3c(c2)CC(=O)N3)ncc1C(F)(F)F)S(C)(=O)=O`, which growth is on record?
Answer: -4.35% (active)

Question: Which growth does the source give for `Brc1ccc([I+]c2ccc(Br)cc2)cc1` here?
Answer: 51.2%
